The target in experiment [1] is Peroxisome proliferator-activated receptor gamma (Homo sapiens) (UniProt P37231). Put plainly: qHTS assay to identify small molecule agonists of the peroxisome proliferator-activated receptor gamma (PPARg) signaling pathway (AID 743094; active = well fitted activation curve with a large enough effect in the signal ratio in the repeat runs, not every such curve was filed as active; the % refers to the signal ratio). In short, it runs like this:
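Cell-based bla reporter, HEK293H background, PPARg-driven UAS. Pre-incubation 5 h, 37C, 5% CO2. Compound 17 h, 37C. Substrate 1 h RT; fluorescence.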

The target is the same in experiment [2]. The experiment can be described thus: qHTS assay to identify small molecule antagonists of the peroxisome proliferator-activated receptor gamma (PPARg) signaling pathway (AID 743191; calls by dose curve; note: nearly all actives have a fitted effect of over 30% in size; note: potency is the fitted concentration of half-maximal effect). The gist of the method: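 GeneBLAzer PPARg UAS-bla HEK293H cells carrying a UAS-driven beta-lactamase reporter were plated at 3000 cells/well, preincubated 5 h at 37C, then given compound for 17 h at 37C; LiveBLAzer B/G FRET substrate was read after 1 h at room temperature.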

A short description of experiment [3]: qHTS assay to identify small molecule antagonists of the peroxisome proliferator-activated receptor gamma (PPARg) signaling pathway - cell viability counter screen (AID 743194). Note: nearly all actives have a fitted effect of over 55% in size. In short, it runs like this:
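PPARg-UAS-bla HEK293H cells were plated, rested 5 h at 37 C, then treated with compounds plus rosiglitazone (50 nM final) for 17 h at 37 C; viability was then read by CellTiter-Glo luminescence after 30 min at room temperature.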

Experiment [4] is described as follows: qHTS assay for small molecule agonists of the antioxidant response element (ARE) signaling pathway (AID 743202; active = well fitted activation curve with a large enough effect in the signal ratio in the repeat runs, not every such curve was filed as active; the % refers to the signal ratio; note: potency is the fitted concentration of half-maximal effect). In short, it runs like this: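 Following a 16 h, 37 C exposure of reporter HepG2 cells (ARE-driven beta-lactamase, 2,000 cells/well) to compounds, FRET substrate was applied for 2 h at room temperature and fluorescence intensity recorded.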
The nature of experiment [5]: qHTS assay for small molecule agonists of the antioxidant response element (ARE) signaling pathway - cell viability counter screen (AID 743203; calls by dose curve; note: nearly all actives have a fitted effect of over 55% in size; note: potency is the fitted concentration of half-maximal effect). The gist of the method:
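Measured in the same wells as the beta-lactamase ARE reporter, this read-out is CellTiter-Glo luminescence from HepG2 ARE-bla cells given compounds for 16 hrs.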
(In general: qHTS replaces the single test concentration by a dilution series.)

Experiment [6] can be described thus: qHTS assay for small molecule activators of the heat shock response signaling pathway - cell viability counter screen (AID 743209). Note: nearly all actives have a fitted effect of over 50% in size. Note: potency is the fitted concentration of half-maximal effect. In short, it runs like this: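 Same-well multiplex: after 2.5 h room-temperature incubation with LiveBLAzer B/G substrate and fluorescence reading, CellTiter-Glo reagent was added to HSE-bla HeLa cells that had received compound for 5 h at 37 C; luminescence read after 30 min.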

Experiment [7] can be described thus: qHTS assay for small molecule activators of the heat shock response signaling pathway (AID 743210; active = well fitted activation curve with a large enough effect in the signal ratio in the repeat runs, with a control signal flat, not every such curve was filed as active; the % refers to the signal ratio; note: series mostly up to about 63 µM). The gist of the method: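 Heat shock element–beta-lactamase HeLa reporter cells; qHTS with compounds for 5 h at 37 C; detection by FRET substrate fluorescence after 2.5 h at RT.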
The target in experiment [8] is Aryl hydrocarbon receptor (Homo sapiens) (UniProt P35869). Put plainly: qHTS assay to identify small molecule that activate the aryl hydrocarbon receptor (AhR) signaling pathway (AID 743085).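 For activation: HG2L7.5c1 human HepG2 liver cells with stably integrated DRE-driven firefly reporter; series mostly up to about 70 µM.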 Note: nearly all actives have a fitted effect of over 15% in size. Note: potency is the fitted concentration of half-maximal effect. In short, it runs like this: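 Compounds were tested in HepG2 hepatocellular carcinoma cells harbouring a stably integrated luciferase gene under control of 20 DREs. Increased reporter signal after 24 h treatment at 37C was taken as AhR activation.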

Experiment [9] in a line: qHTS assay to identify small molecule that activate the aryl hydrocarbon receptor (AhR) signaling pathway - cell viability counter screen (AID 743086). Note: nearly all actives have a fitted effect of over 45% in size. Note: potency is the fitted concentration of half-maximal effect. The gist of the method:
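HepG2-AhR-luc (HG2L7.5c1) cells, 4000/well, were preincubated 5 h at 37C, exposed to compound in qHTS format for 24 hr at 37C, then given CellTiter-Fluor for 30 min; viability was read as fluorescence in the reporter wells.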

SMILES strings stand for the structures. Records with an inconclusive call do not appear. Activity calls are given as the source filed them. Unless noted, calls come from the whole dose curve; as a rule, active = well fitted curve in the direction sought with a large enough effect in the repeat runs; inconclusive = weak or mixed curves; inactive = no such curve, though single readings can be large; an effect the other way counts as inactive or inconclusive.

Chain of Aryl hydrocarbon receptor (Homo sapiens) (P35869 whole entry, looked up): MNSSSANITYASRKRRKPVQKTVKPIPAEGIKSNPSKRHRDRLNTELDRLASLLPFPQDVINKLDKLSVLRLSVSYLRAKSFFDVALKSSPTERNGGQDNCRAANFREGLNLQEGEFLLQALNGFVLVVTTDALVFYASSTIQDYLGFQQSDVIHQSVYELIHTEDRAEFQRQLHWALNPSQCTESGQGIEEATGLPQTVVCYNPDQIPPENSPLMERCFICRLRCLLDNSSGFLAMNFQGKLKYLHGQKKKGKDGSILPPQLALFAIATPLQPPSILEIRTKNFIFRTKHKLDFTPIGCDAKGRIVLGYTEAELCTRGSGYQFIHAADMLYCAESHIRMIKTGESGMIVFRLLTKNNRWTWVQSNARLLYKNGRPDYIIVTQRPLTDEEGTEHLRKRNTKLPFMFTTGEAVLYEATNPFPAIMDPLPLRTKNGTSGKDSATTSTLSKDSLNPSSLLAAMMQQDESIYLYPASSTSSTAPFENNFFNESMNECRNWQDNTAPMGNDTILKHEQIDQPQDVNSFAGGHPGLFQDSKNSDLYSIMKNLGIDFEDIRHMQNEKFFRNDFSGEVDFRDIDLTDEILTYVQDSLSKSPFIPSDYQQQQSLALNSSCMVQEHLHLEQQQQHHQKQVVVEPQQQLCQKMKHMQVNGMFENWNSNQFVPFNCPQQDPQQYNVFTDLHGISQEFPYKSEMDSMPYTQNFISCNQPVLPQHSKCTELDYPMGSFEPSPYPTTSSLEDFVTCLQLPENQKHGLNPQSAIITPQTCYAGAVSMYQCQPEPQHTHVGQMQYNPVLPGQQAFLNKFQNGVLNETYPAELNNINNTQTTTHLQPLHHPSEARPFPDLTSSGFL
Chain of Peroxisome proliferator-activated receptor gamma (Homo sapiens) (P37231 whole entry, looked up): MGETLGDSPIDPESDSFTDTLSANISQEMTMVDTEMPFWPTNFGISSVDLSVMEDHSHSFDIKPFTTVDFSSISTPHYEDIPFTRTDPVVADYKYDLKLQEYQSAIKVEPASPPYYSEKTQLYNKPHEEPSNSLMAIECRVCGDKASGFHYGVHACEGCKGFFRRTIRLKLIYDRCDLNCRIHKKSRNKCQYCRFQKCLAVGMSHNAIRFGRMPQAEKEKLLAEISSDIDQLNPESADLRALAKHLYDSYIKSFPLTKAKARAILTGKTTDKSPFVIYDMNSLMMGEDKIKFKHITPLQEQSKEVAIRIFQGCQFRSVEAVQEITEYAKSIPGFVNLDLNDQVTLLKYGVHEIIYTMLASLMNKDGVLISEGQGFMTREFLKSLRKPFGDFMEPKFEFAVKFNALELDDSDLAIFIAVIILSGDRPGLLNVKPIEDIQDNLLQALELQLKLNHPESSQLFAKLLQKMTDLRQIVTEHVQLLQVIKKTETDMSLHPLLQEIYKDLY

For the molecule `O=C(CCC1CCN(Cc2ccccc2)CC1)c1ccc2c(c1)NCCCC2`, the Potency entry in experiment [1], in [2], in [3], in [5], in [6] and in [7] was “inactive” in each case. Besides, the Potency in experiment [4] is 23.7 µM (active).

Regarding `Nc1c(I)cc(I)c(C(=O)N(CCC(=O)O)c2ccccc2)c1I`, the Potency result in experiment [3], in [4], in experiment [5] and in [7] was “inactive” in each case.

As to `O=C(CCCCCCC(=O)Nc1ccccc1)NO`, the Potency result in [8] and in [7] was “inactive” in each case.

Turning to `COc1cc2ncnc(Nc3ccc(F)c(Cl)c3)c2cc1OCCCN1CCOCC1`, the Potency result in experiment [9], in [1], in [3] and in experiment [6] was “inactive” in each case.

For the molecule `COC(=O)c1cc(Cl)ccc1NS(=O)(=O)C(F)(F)F`, the Potency result in experiment [2], in experiment [3], in [4], in experiment [5], in [6] and in [7] was “inactive” each time.

With `COc1ccc(C(=O)c2cccc(O)c2)c(OC)c1`, in experiment [8], the Potency is 17.2 µM (active). Besides, the Potency result in experiment [9], in experiment [1], in experiment [3], in experiment [5] and in [7] was “inactive” in each case.

On to `Cc1ccc(Nc2nccc(N(C)c3ccc4c(C)n(C)nc4c3)n2)cc1S(N)(=O)=O`, for which the Potency was 23.7 µM (active) in experiment [9] and 26.6 µM (active) in experiment [2]. Moreover, in experiment [5], the Potency result is “inactive”.

Regarding `C=CC(C)(C)CC(=O)OC`, the Potency result in experiment [3], in experiment [4], in [5] and in [7] was “inactive” each time.

For the molecule `CCCCCCOC(=O)CCCCCCCC(=O)OCCCCCC`, the Potency result in [9], in experiment [3], in experiment [4], in experiment [5], in experiment [6] and in experiment [7] was “inactive” in each case.

On to `O=C(O)c1c(O)c(-c2ccccc2)nc2ccccc12`, for which the Potency entry in [3], in experiment [4], in [5], in experiment [6] and in experiment [7] was “inactive” each time.

For the molecule `C=CCNc1nc(NCC=C)nc(N2CCN(C(c3ccc(F)cc3)c3ccc(F)cc3)CC2)n1`, the Potency entry in experiment [2], in experiment [3], in [6] and in experiment [7] was “inactive” throughout.

For the molecule `CCNC(=O)N1CCN(CCCC(c2ccc(F)cc2)c2ccc(F)cc2)CC1`, the Potency result in [8], in [3], in [5], in experiment [6] and in [7] was “inactive” in each case. The Potency in [9] is 13.3 µM (active).

For `COc1ccc([C@@H]2Sc3ccccc3NC(=O)[C@@H]2O)cc1`, the Potency result in [3], in [4], in experiment [5], in experiment [6] and in experiment [7] was “inactive” each time.

As for `COC(=O)c1cc(S(N)(=O)=O)ccc1OC`, the Potency entry in experiment [2], in experiment [3], in experiment [4], in experiment [6] and in experiment [7] was “inactive” in each case.

With `CCCCC1C(=O)N(c2ccccc2)N(c2ccc(O)cc2)C1=O` (stereo unspecified), the Potency result in [8], in experiment [9], in experiment [3] and in experiment [5] was “inactive” in each case. Further, the Potency in experiment [4] is 29.8 µM (active).

As for `O=C(N/N=C/c1ccc([N+](=O)[O-])o1)c1ccc(O)cc1`, the Potency in experiment [9] is 11.4 µM (active); in experiment [5], 23.7 µM (active). Further, the Potency entry in experiment [1] and in [7] was “inactive” each time.

Take `Cn1c(=O)c2c(ncn2CC(=O)O)n(C)c1=O`: the Potency result in [2], in experiment [3], in experiment [4] and in [6] was “inactive” throughout.

`COCCOC`: the Potency result in experiment [3], in experiment [4], in experiment [5], in experiment [6] and in experiment [7] was “inactive” in each case.

As for `O=C(O)c1ccccc1NCCc1ccccc1`, the Potency entry in experiment [3], in [5], in experiment [6] and in experiment [7] was “inactive” each time.

With `CO[C@@]12[C@H](COC(N)=O)C3=C(C(=O)C(C)=C(N)C3=O)N1C[C@@H]1N[C@@H]12`, the Potency in [9] is 29.8 µM (active); in [5] it was 16.8 µM (active). In addition, the Potency result in [7] is “inactive”.

On to `CC(=O)N(c1onc(C)c1C)S(=O)(=O)c1ccc(N)cc1`, for which the Potency result in experiment [3], in experiment [4] and in experiment [6] was “inactive” throughout.

On to `Cc1ccc(S(=O)(=O)NC2CCCCC2)cc1`, for which the Potency entry in experiment [8], in experiment [1], in experiment [3], in experiment [4], in [5] and in experiment [6] was “inactive” each time. The Potency result in experiment [7] is “inactive”.

Consider `O=C1OCCN1/N=C/c1ccc([N+](=O)[O-])o1`, for which the Potency result in experiment [1], in experiment [3], in experiment [6] and in [7] was “inactive” each time. For the same molecule, the Potency in experiment [4] was 15 µM (active).

`CCc1c2c(nc3ccc(OC(=O)N4CCC(N5CCCCC5)CC4)cc13)-c1cc3c(c(=O)n1C2)COC(=O)[C@]3(O)CC`: the Potency entry in [8], in experiment [9], in experiment [3], in experiment [5], in [6] and in [7] was “inactive” in each case.

Regarding `O=C(C(=O)c1ccccc1)c1ccccc1`, the Potency entry in experiment [9], in experiment [3], in [5], in experiment [6] and in experiment [7] was “inactive” throughout.

In the case of `COCCOC(=O)C1=C(C)NC(C)=C(C(=O)OC/C=C/c2ccccc2)C1c1cccc([N+](=O)[O-])c1` (stereo unspecified), the Potency in experiment [2] is 18.8 µM (active). In addition, the Potency entry in experiment [3], in experiment [6] and in experiment [7] was “inactive” in each case.

In the case of `O=C(N[C@@H](c1ccccc1)[C@@H]1CCCCN1)c1cccc(C(F)(F)F)c1Cl`, the Potency entry in [8], in experiment [6] and in [7] was “inactive” throughout. Besides, the Potency in experiment [9] was 24.3 µM (active); in experiment [5], 21.7 µM (active).

As for `CN(C)CCOC1=Cc2ccccc2Sc2ccc(Cl)cc21`, the Potency entry in experiment [8], in experiment [3], in [4], in experiment [5], in [6] and in experiment [7] was “inactive” in each case.

Regarding `CC1=C(/C=C/C(C)=C\C=C\C(C)=C\C(=O)O)C(C)(C)CCC1`, the Potency entry in experiment [8], in experiment [9], in [2], in experiment [3], in experiment [5] and in [6] was “inactive” in each case. In experiment [7], the Potency entry was “inactive”.

For `CCOCCn1c(C2CCN(CCc3ccc(C(C)(C)C(=O)O)cc3)CC2)nc2ccccc21`, the Potency result in experiment [3], in [4], in experiment [5] and in [7] was “inactive” throughout.

On to `C/C(=N/NC(=O)c1ccncc1)C(=O)O`, for which the Potency entry in [2], in experiment [4], in [5], in experiment [6] and in experiment [7] was “inactive” each time.

Consider `CN1Cc2cc(C(=O)N3CCC(C4CCNCC4)CC3)ccc2N[C@@H](CC(=O)O)C1=O`, for which the Potency result in experiment [2], in experiment [3], in experiment [5] and in experiment [6] was “inactive” each time.

Turning to `CC1C2CC(CC2C2CCCC(O)C2)C1(C)C` (stereo unspecified), the Potency entry in experiment [8], in [9] and in experiment [3] was “inactive” in each case. Moreover, the Potency was 61.1 µM (active) in experiment [5] and 49 µM (active) in experiment [6].

As for `CCOC(=O)N1CCC(n2c(=O)[nH]c3cc(Cl)ccc32)CC1`, the Potency result in experiment [2], in experiment [3], in experiment [5], in [6] and in [7] was “inactive” each time. In addition, the Potency in [4] is 6.68 µM (active).

With `O=C(CCCN1CCN(c2ccc(F)cc2)CC1)NC1c2ccccc2CSc2ccccc21` (stereo unspecified), the Potency result in [8], in experiment [6] and in experiment [7] was “inactive” each time.

As for `N#C/C(=C1/SC[C@@H](c2ccc(Cl)cc2Cl)S1)n1ccnc1`, the Potency result in [9], in [3] and in [7] was “inactive” throughout.

Turning to `CCCCC(CC)C(=O)OCCOCCOCCOCCOC(=O)C(CC)CCCC` (stereo unspecified), the Potency result in experiment [8], in experiment [9], in [1], in experiment [3], in experiment [4] and in [5] was “inactive” throughout. The Potency result in experiment [6] and in experiment [7] was “inactive” throughout.

Turning to `C/C=C/C=C/CCCCCCCO`, the Potency entry in [9], in [1] and in experiment [3] was “inactive” each time.

For the origin of these results see PubChem BioAssay (Tox21).
